Assay results taken from PubChem BioAssay AID720648 (The Scripps Research Institute Molecular Screening Center, 2013).
The whole screen tested about 370,000 compounds, of which about 3,100 (0.84%) were called active. The sample holds actives, similar compounds and a random draw of the others, so the mix is not that of the screen.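 Rule for the calls: active = inhibition above the mean of compounds lying between control limits plus 3 SD, set per campaign (cut at about 8.5% in these data); inactive = the rest.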

molecular target: Disintegrin and metalloproteinase domain-containing protein 17 (Homo sapiens) (UniProt P78536); test: inhibition of ADAM17 peptide cleavage – biochemical, QFRET, primary screen (AID 720648); details: recombinant ADAM17, EDANS/DABCYL FRET peptide cleavage; at 6.95 µM; active compounds read high;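 note: 0% = DMSO-only wells as the low control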
Sequence (P78536 215-824 limits assumed): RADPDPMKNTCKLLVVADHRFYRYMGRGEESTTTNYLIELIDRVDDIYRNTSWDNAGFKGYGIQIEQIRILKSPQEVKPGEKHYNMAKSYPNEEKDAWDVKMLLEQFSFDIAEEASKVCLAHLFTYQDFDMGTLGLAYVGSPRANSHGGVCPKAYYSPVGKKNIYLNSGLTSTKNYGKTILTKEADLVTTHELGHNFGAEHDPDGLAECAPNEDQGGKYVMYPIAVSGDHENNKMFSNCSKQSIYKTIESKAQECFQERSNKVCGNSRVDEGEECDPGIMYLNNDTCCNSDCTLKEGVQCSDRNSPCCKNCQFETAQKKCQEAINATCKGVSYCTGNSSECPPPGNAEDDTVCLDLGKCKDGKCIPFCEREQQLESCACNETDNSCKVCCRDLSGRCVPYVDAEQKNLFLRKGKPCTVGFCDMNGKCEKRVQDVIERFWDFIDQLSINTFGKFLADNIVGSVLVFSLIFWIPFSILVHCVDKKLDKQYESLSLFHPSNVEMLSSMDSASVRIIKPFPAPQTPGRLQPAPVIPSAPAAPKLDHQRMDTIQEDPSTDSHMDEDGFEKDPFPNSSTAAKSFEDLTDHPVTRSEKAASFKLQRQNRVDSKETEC

inhibition, inactive:
Cc1cccc(N2C(=O)N3[C@H](c4ccc(F)cc4)[C@@H]4C(=O)N(C5CCCCC5)C(=O)[C@@H]4[C@]3(Cc3ccccc3)C2=O)c1 1.18%
CCOC(=O)C1(Cc2ccccc2)CCN(Cc2cn(C(C)=O)c3ccccc23)CC1 -0.16%
CCCOc1ccc(Oc2c(Cl)cnn(Cc3cccc4ccccc34)c2=O)cc1 -6.8%
Cc1cc(=O)[nH]c(SCC(=O)Nc2ccc(Cl)cc2C)n1 3.04%
COc1ccc(C(c2nnnn2C2CCCC2)N2CCN(C/C=C/c3ccccc3)CC2)cc1 (centres undefined) -1.95%
Cc1c(C(C)c2ccccc2O)[nH]c2ccccc12 (centres undefined) 4.61%
COc1cccc(NC(=O)C2c3cc(OC)c(OC)cc3C(=O)N(C)C2c2cccnc2)c1 (centres undefined) 1.58%
COc1cccc(Cn2cc(COC(=O)Nc3ccc(F)cc3)nn2)c1 -1.05%
CN(C(=O)c1cccc(NC(=O)Cc2cccc(NC(=O)C3CCCN(C(=O)C4CC4)C3)c2)c1)C1CCC1 (centres undefined) -2.72%
COc1ccc(Cn2cc(COC(=O)N(C)Cc3ccccc3)nn2)cc1 -3.38%
COC(=O)c1ccccc1-n1cc(COC(=O)NCCc2ccccc2)nn1 -7.96%
COC(=O)[C@]1(C#N)CC(=O)N(CC2CCCCC2)[C@@H]1c1ccccc1 4.54%
COC(=O)c1ccccc1Sc1c(/C=N/OCc2ccc(Cl)cc2)c(C(F)(F)F)nn1C -4.94%
CC(=O)OCCN1CCCC12CCC(c1ccccc1)CC2 (centres undefined) -1.85%
C[C@H]1CN([C@@H](C)CO)C(=O)c2cc(-c3cccc(F)c3)cnc2O[C@@H]1CN(C)S(C)(=O)=O 1.1%
COC(=O)[C@]12C[C@H](CC(=O)NCc3ccccc3)C(=O)N(CCC3=CCCCC3)C1=C[C@H](C(C)C)O[C@@H]2C1CC1 6.48%
CC(C)(C)[C@H]1C=C(C(=O)NCc2ccccc2)O[C@@H](OCc2ccc(CO)cc2)C1 2.4%
Cc1ccc(C2=CCN(C)C(=O)N2c2ccc(Cl)cc2)cc1 0.02%
CC1CCN(c2ccc(C(=O)O)cc2NS(=O)(=O)c2ccc(Br)s2)CC1 -2.39%
Cc1ccc(C)c(NC(=O)CCS(=O)(=O)c2ccccc2)c1 -3.15%
Oc1ccc(/C=C/c2c(F)cccc2F)c2cccnc12 -0.42%
Cc1nnc(SCC(=O)NC2CCCC2)s1 -4.16%
C=CCC[C@H](Cc1ccc(F)cc1)C(=O)OC[C@@H](Cc1c[nH]c2ccccc12)NC(=O)[C@H](CC=C)CC(=O)N[C@H](CO)Cc1ccccc1 3.73%
COc1ccccc1C(=O)NC(=S)NC12CC3CC(CC(C3)C1)C2 -0.66%
COC(=O)[C@]12C[C@H](CC(=O)NCCCN3CCCC3=O)C(=O)N(CCc3ccc(OC)c(OC)c3)C1=C[C@H](COCc1ccccc1)O[C@@H]2C -6.14%
C[C@H](C(=O)N(C)c1ccccc1)[C@@H](O)c1ccc(Cl)cc1 -3.74%
CC(C)(C)c1ccc(Cn2nnc3c(=O)[nH]c(C4CCCN(C(=O)c5ccco5)C4)nc32)cc1 (centres undefined) -1.56%

inhibition, active:
CC(C)(C)N1C(=O)[C@H]2[C@@H](c3ccc(Br)cc3)N3C(=O)N(c4cccc(Cl)c4)C(=O)[C@@]3(C)[C@H]2C1=O 10%
Cc1ccc(-c2nnc(SCC(=O)Nc3ccc(Oc4ccccc4)cc3)n2Cc2ccco2)cc1 9.36%
COc1cccc(/C=N/NC(=O)c2cccc([N+](=O)[O-])c2)c1OS(=O)(=O)c1ccc(C)cc1 9.36%
CCN1C(=O)C(CC(=O)Nc2cc(C)ccc2C)SC1=Nc1ccc(S(N)(=O)=O)cc1 (centres undefined) 9.07%
COc1ccc(S(=O)(=O)N2CCN(C(C)C(=O)Nc3ccc(C(C)C)cc3)CC2)cc1 (centres undefined) 12.4%
CC(C)Oc1cc(F)ccc1-c1cc(C(=O)Nc2cccc(Cl)c2)[nH]n1 12.5%
Cc1ccc(OCCOCCOc2ccc(Br)cc2/C=N\NC(=O)c2ccncc2)cc1 10%
